The nature of experiment [1]: NCI Yeast Anticancer Drug Screen. Data for the rad50 strain (AID 155).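 Note: 0% = growth of vehicle-only cultures of the same strain.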 The settings on record: S. cerevisiae rad50 strain growth inhibition; at 50.0 µM; stronger effect = higher value. The gist of the method: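 Growth of the mutant yeast was measured after compound exposure and referenced to vehicle-treated cultures.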
A short description of experiment [2]: NCI Yeast Anticancer Drug Screen. Data for the mec2-1 strain (AID 157). The settings on record: S. cerevisiae mec2-1 strain, at 50.0 µM, stronger effect = higher value. The method in brief: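 Each compound was tested on mec2-1 yeast, a strain altered in DNA damage repair or cell cycle control. Growth inhibition is reported relative to vehicle.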
Experiment [3] in a line: NCI Yeast Anticancer Drug Screen. Data for the sgs1 mgt1 strain (AID 161).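 Note: 0% = growth of cultures given vehicle only.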 The settings on record: S. cerevisiae sgs1 mgt1 strain, at 50.0 µM, stronger effect = higher value. The method in brief:
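Read-out: growth inhibition vs vehicle controls. Cells: mutant yeast strain deficient in DNA damage repair.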

A short description of experiment [4]: NCI Yeast Anticancer Drug Screen. Data for the cln2 rad14 strain (AID 165).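 Note: 0% = growth equal to vehicle treated cultures.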 The conditions noted are these: S. cerevisiae cln2 rad14 strain, at 50.0 µM, stronger effect = higher value. The method in brief:
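Test compounds were added to cln2 rad14 yeast cultures; inhibition of growth was then determined by comparison with vehicle treatment.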

Experiment [5] in a line: NCI Yeast Anticancer Drug Screen. Data for the bub3 strain (AID 167). The settings on record: S. cerevisiae bub3 mutant strain, at 50.0 µM, stronger effect = higher value. The gist of the method:
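Whole-cell yeast assay. The mutant strain was incubated with compounds, and growth inhibition was determined by comparison with vehicle-treated cells.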

Experiment [6] is described as follows: NCI Yeast Anticancer Drug Screen. Data for the mlh1 rad18 strain (AID 175). The settings on record: S. cerevisiae mlh1 rad18 strain growth inhibition; at 50.0 µM; stronger effect = higher value. The gist of the method:
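Inhibition values reflect reduced growth of mutant yeast versus vehicle-treated controls following compound exposure; the mutations affect DNA damage repair.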

The text below walks through data of PubChem BioAssay (NCI).

This is part of a sample that, as a whole, favours compounds with a hit. Of some 79,000 tested, about 15% had one in any assay. A number with no mark means an inactive call. Calls of active or inactive are those of the source. Cut-off read from the data, not from the text of the source: active = growth inhibition above about 70%; inactive = the rest.

As to `C[N+]([O-])(CCO)Cc1ccccc1` (stereo unspecified), the growth inhibition in experiment [1] is -1.45%; in experiment [2], -17.8%; in experiment [3], -6.1%; in experiment [4], 0.95%; in experiment [5] it was 4.75%; in experiment [6] it was -14.3%.
With `CC(=O)OCC1CC=CCC1C` (stereo unspecified), the growth inhibition in experiment [1] is 5.35%; in experiment [2] it was -15.7%; in experiment [3] it was -10.2%; in experiment [4], 1.75%; in experiment [5], 2.75%; in experiment [6], 1.5%.
For the compound `O=c1nc(Oc2ccccc2)nc2ccc(Cl)nn12`, the growth inhibition in experiment [1] is 3.4%; in experiment [2] it was 31.4%; in experiment [3], 6.95%; in experiment [4] it was 5.7%; in experiment [5], 40.9%; in experiment [6], 3.1%.
In the case of `COC(=O)C1OCOC2C(CO)OCOC12` (stereo unspecified), the growth inhibition in experiment [1] was 6.8%; in experiment [2], 23.1%; in experiment [3] it was -1.5%; in experiment [4], -49.4%; in experiment [5], 2.8%; in experiment [6], -7.85%.
Regarding `CCN(CC)CCOc1cc(C(C)C)ccc1C`, the growth inhibition was 76% (active) in experiment [1]; 63.5% in experiment [2]; 63.5% in experiment [3]; 76.2% (active) in experiment [4]; 40.5% in experiment [5]; 78.2% (active) in experiment [6].
For the compound `C=CCSc1ccc(Cl)cc1[N+](=O)[O-]`, the growth inhibition is 18.8% in experiment [1]; -3.4% in experiment [2]; 6.05% in experiment [3]; -8.45% in experiment [4]; 4% in experiment [5]; 0.3% in experiment [6].
`CCN(CC)CCOC(=O)c1ccc(N=NC2Sc3nc4ccccc4n3C2=O)cc1` (stereo unspecified): the growth inhibition was 27.9% in experiment [1]; 20.2% in experiment [2]; 15.9% in experiment [3]; 14.4% in experiment [4]; 6.8% in experiment [5]; 27.8% in experiment [6].
`CC(Nc1ccc(Br)cc1[N+](=O)[O-])C(=O)O` (stereo unspecified): the growth inhibition was 22.1% in experiment [1]; 11.6% in experiment [2]; 58.2% in experiment [3]; 19.1% in experiment [4]; 30.8% in experiment [5]; 6.95% in experiment [6].
`CCOC(=O)C(C#N)=C1CC(C)OC(C)C1` (stereo unspecified): the growth inhibition in experiment [1] was 12.3%; in experiment [2], 0.65%; in experiment [3] it was 5.85%; in experiment [4] it was -33.6%; in experiment [5], 17.4%; in experiment [6], 4.15%.
In the case of `CC(=O)Nc1ccc(C(=O)NN2C(=O)CSC2c2ccc([N+](=O)[O-])cc2)cc1` (stereo unspecified), the growth inhibition in experiment [1] was -24.1%; in experiment [2], -39.8%; in experiment [3] it was -54.5%; in experiment [4], -6.3%; in experiment [5], -24.3%; in experiment [6] it was -53.2%.
With `Nc1nc(SCC(=O)c2ccc(Br)cc2)c2[nH]cnc2n1`, the growth inhibition in experiment [1] is 23.2%; in experiment [2], 3.35%; in experiment [3] it was -10.9%; in experiment [4], 10.1%; in experiment [5] it was 23.1%; in experiment [6], 26.9%.
Turning to `O=S(=O)(c1ccccc1)C1(Sc2ccccc2)CC(Br)[C@@H](Br)C1` (stereo partly specified), the growth inhibition in experiment [1] was 21.9%; in experiment [2], 7.3%; in experiment [3] it was 25.5%; in experiment [4] it was 8%; in experiment [5], -6.65%; in experiment [6] it was -5.55%.
For `O=[N+]([O-])c1nccn1CCCl`, the growth inhibition in experiment [1] was 20.1%; in experiment [2] it was -3.75%; in experiment [3] it was 2.35%; in experiment [4] it was -26.1%; in experiment [5], -9.85%; in experiment [6], -1.7%.
`CC1(c2ccncc2)NC(=O)NC1=O` (stereo unspecified): the growth inhibition in experiment [1] is 31.9%; in experiment [2], -12.6%; in experiment [3], 10.3%; in experiment [4] it was 1.4%; in experiment [5], -5.8%; in experiment [6], 18.6%.
For `O=c1nc2n(cc1F)C1OC(CCl)C(O)C1O2` (stereo unspecified), the growth inhibition was 8.55% in experiment [1]; -8% in experiment [2]; 15.7% in experiment [3]; 1.05% in experiment [4]; 6.9% in experiment [5]; 2.2% in experiment [6].
With `CC(=O)O[C@H]1CCN2C(=O)C=CC(OCc3ccccc3)C12` (stereo partly specified), the growth inhibition in experiment [1] was 3.8%; in experiment [2], -15.3%; in experiment [3], 11.1%; in experiment [4], 13.2%; in experiment [5] it was -5.95%; in experiment [6] it was 3.6%.
For `CCN(CC)[Si](C)(C)N(CC)CC`, the growth inhibition in experiment [1] was -20.2%; in experiment [2], -24.4%; in experiment [3], -1.2%; in experiment [4] it was -41%; in experiment [5] it was -4.5%; in experiment [6], 8.1%.
As for `CCOC(=O)c1cnc(N(C)C)nc1SC(=N)N`, the growth inhibition was -15.2% in experiment [1]; -0.7% in experiment [2]; -24.4% in experiment [3]; -53.9% in experiment [4]; -7.5% in experiment [5]; -18.6% in experiment [6].
For `Nc1nc2ccc(Br)cc2s1`, the growth inhibition was 9.3% in experiment [1]; 26.6% in experiment [2]; 35.9% in experiment [3]; 11.6% in experiment [4]; 32.5% in experiment [5]; 32.4% in experiment [6].
Take `CC(=O)C(CCN(C)C)(c1ccccc1)C1CCCCC1` (stereo unspecified): the growth inhibition in experiment [1] was -12.2%; in experiment [2], -15.2%; in experiment [3], -2.85%; in experiment [4], -6.65%; in experiment [5] it was -10.5%; in experiment [6], -3.6%.
Regarding `COc1ncnc2ncn(C)c12`, the growth inhibition in experiment [1] was 4.9%; in experiment [2], 18%; in experiment [3], -1.25%; in experiment [4] it was -12.9%; in experiment [5] it was 6.95%; in experiment [6], 0.2%.
